According to PubChem BioAssay AID602381 (National Center for Advancing Translational Sciences (NCATS), 2012):

Target: Pyruvate kinase PKLR (Homo sapiens) (UniProt P30613)
Assay: qHTS for Activators of Human Muscle Isoform 2 Pyruvate Kinase (PK): Extended Characterization using Reticulocyte PK
Conditions: purified hPK-R, Kinase-Glo ATP luminescence, 1 h; series mostly up to 57.5 µM; activity change, positive = activation: at the top concentration; active = well fitted curve in the direction sought with a large enough effect; inactive = no such curve, though single readings can be large or run the other way
Source text: Human pyruvate kinase reticulocyte (hPK-R) enzyme was supplied as a highly purified (>95% pure) preparation from Structural Genomics Consortium in Toronto (Ontario, Canada) and assayed for its ability to generate ATP from ADP using phosphoenolpyruvate (PEP) as a substrate. ATP generation was detected in a coupled reaction by luciferase-mediated luminescence, an ATP-dependent process. Pyruvate kinase substrates, PEP and ADP, were present in the assay at Km and approximately 10-fold below Km respectively. The enzyme was assayed at an intermediate level of activity to screen for both inhibitors and activators. NIH Chemical Genomics Center [NCGC] NIH Molecular Libraries Probe Centers Network [MLPCN] MLPCN Grant: MH085679 Assay Submitter (PI): Matthew G. Vander Heiden, Harvard Medical School
Three uL of substrate mix (at r.t.) in assay buffer (50 mM Imidazole pH7.2, 50 mM KCl, 7 mM MgCl2, 0.01% Tween 20, 0.05% BSA) was dispensed into white solid bottom 1,536 well microtiter plates so that the final concentrations of substrates in the assay were 0.1 mM ADP and 0.5 mM PEP. 23 nL of compound were delivered by a pin tool and 1 uL of enzyme mix (final concentration of 0.1 nM) in assay buffer (4 degree Celsius) was added. Plates were incubated at room temperature for 1 hour. Two uL of detection mix (Kinase-Glo, Promega; at 4 degree Celsius protected from light) was added and luminescence read by a ViewLux (Perkin Elmer) at 1 second exposure/plate. Data were normalized to the uninhibited (row 31). Additionally, a no enzyme and 5-fold enzyme control was dispensed in row 32, split equally between the two conditions.

Sequence of Pyruvate kinase PKLR (Homo sapiens) (P30613 whole entry, looked up, canonical isoform): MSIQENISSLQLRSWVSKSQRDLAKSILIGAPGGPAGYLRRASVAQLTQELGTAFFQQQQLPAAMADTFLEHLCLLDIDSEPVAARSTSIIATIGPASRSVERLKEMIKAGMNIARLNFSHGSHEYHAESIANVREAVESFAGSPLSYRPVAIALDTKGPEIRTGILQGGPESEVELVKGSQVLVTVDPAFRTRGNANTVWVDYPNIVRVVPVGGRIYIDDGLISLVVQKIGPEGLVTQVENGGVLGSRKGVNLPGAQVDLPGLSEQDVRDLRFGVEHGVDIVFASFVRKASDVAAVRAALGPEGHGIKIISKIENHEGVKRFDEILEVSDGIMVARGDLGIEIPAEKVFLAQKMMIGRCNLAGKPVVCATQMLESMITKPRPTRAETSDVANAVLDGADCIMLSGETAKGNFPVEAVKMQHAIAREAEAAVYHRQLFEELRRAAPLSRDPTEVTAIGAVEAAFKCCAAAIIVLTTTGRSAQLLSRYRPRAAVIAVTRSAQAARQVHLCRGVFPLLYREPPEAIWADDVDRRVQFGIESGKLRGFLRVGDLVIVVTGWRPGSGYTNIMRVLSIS

Activity change, positive = activation, inactive:
Cc1cc2c(s1)c1cnn(Cc3c(Cl)ccc(C)c3F)c(=O)c1n2C -1.16%
Cc1cc2c(s1)c1cnn(Cc3cc(F)ccc3F)c(=O)c1n2C -18.9%
Cc1cc2c(s1)c1cnn(Cc3ccc(F)cc3F)c(=O)c1n2C -0.917%
COc1cccc(Cn2ncc3c4sc(S(C)=O)cc4n(C)c3c2=O)c1 (stereo not given) 11.7%
Cc1cc2c(s1)c1cnn(Cc3cc(F)c(F)cc3F)c(=O)c1n2C 5.17%
